Bioassay records from PubChem.
Compounds with a hit are over-represented: about 0.5% of the library has one in this group of screens.
E coli growth-1 = inhibitors of Escherichia coli growth; OD600 absorbance (test concentration not listed); AID 1053175; OD600, 23 h; hits give low values; hit rate 0.21% among 330,000;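 active = OD600 absorbance below the run mean of sample wells minus 3.6 SD, in any replicate, cut at about 0.56 in these data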
Tat transport = inhibitors of E. coli Tat protein transport; inhibition, % at 10 µM; AID 488895; hit rate 0.036% among 340,000; E. coli MC4100 TorA-mCherry Tat export, fluorescence;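 active = mean replicate inhibition at least 50% and at least half of replicates individually reaching 50%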;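 also: exported cargo escapes ClpAP degradation while cytoplasmic cargo is degraded and loses fluorescence; 0% = median of neutral control wells and 100% = median of NaSCN control wells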
phage Ecoli inh = E. coli growth loss with phage present; AID 651602; hit rate 0.26% among 360,000; inhibition, % at 11.9 µM; growth absorbance; in the data active = inhibition above about 11%
AddAB inh = less growth of phage-infected E. coli with AddAB. E. coli expressing H. pylori AddAB, absorbance growth. inhibition, % at 11.9 µM. hit rate 0.29% among 330,000. AID 435030; in the data active = inhibition above about 12%;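 also: 0% = vehicle wells of infected cells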
E coli growth-2 = reduces bacterial viability in AddAB counter-screen. AID 449728. inhibition, % at 11.9 µM. hit rate 0.27% among 330,000. E. coli V3065 growth, OD600 absorbance, 18 h;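 active = inhibition above the campaign's mean inhibition across all tested compounds plus 3 SD, cut at about 9.9% in these data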;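 also: uninfected addAB+ strain grown without phage in ampicillin broth; 0% = DMSO wells and 100% = ciprofloxacin 0.95 µg/ml wells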
AddAB conf = confirmation screen: growth loss of phage-infected E. coli expressing H. pylori AddAB | shares compounds with AddAB inh | AID 488942 | E. coli V3065 expressing H. pylori AddAB, T4 phage, OD; T4 phage with gene 2 nonsense mutations | inhibition, % at 11.9 µM | hit rate 64% among 880;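 active = mean inhibition above a set limit taken from the earlier primary screen, cut at about 13% in these data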;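 also: higher means less bacterial growth since AddAB block lets phage replicate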
RecBCD counter = counter-screen: growth loss of RecBCD+ E. coli with mutant T4 phage; shares compounds with AddAB inh; E. coli V66 + mutant T4 phage, OD growth; inhibition, % at 11.9 µM; hit rate 73% among 880; AID 488955;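 active = mean inhibition above the mean of solvent-only control wells plus 3 SD, cut at about 4% in these data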;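 also: optical density read after an 18 h incubation at 37 °C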
Bact viability = counter-screen for AddAB inhibitors: inhibitors of bacterial viability; shares compounds with AddAB inh; absorbance (AddAB counterscreen); hit rate 35% among 880; inhibition, % at 11.9 µM; in the data active = inhibition above about 25%
RecBCD conf = confirmation: growth loss of phage-infected RecBCD+ E. coli (RecBCD inhibitor screen); shares compounds with phage Ecoli inh; E. coli V66 + T4 2- phage, growth OD; inhibition, % at 11.9 µM; hit rate 45% among 890; AID 651982;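 active = mean inhibition over triplicates exceeding the hit threshold derived in the original primary screen, cut at about 11% in these data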
Ecoli viability = bacterial viability inhibition counter-screen for RecBCD; shares compounds with phage Ecoli inh; E. coli viability, absorbance (OD) growth; inhibition, % at 11.9 µM; hit rate 29% among 890; AID 651983; in the data active = inhibition above about 20%;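 also: E. coli strain V66 grown with compound alone and no phage infection; 0% = bacteria with DMSO vehicle only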
AddAB phage OD = growth loss of phage-infected AddAB E. coli, RecBCD counter-screen; shares compounds with phage Ecoli inh; E. coli expressing H. pylori AddAB + T4 phage, OD growth; gene 2 mutant T4, recBCD-deleted host; inhibition, % at 11.9 µM; hit rate 45% among 890; AID 651984;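 active = mean inhibition above the solvent-only control wells' mean plus 3 SD, cut at about 22% in these data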;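 also: higher means less bacterial growth from phage killing when AddAB is blocked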
Starred values were filed as active, the others as inactive; . = no result given.

SMILES | E coli growth-1 | Tat transport | phage Ecoli inh | AddAB inh | E coli growth-2 | AddAB conf | RecBCD counter | Bact viability | RecBCD conf | Ecoli viability | AddAB phage OD
CC1CN(C(C)CO)C(=O)c2cccc(NC(=O)c3cnccn3)c2OC1CN(C)C(=O)Nc1ccc2c(c1)OCO2 (configuration not stated) | 0.66 | . | . | . | . | . | . | . | . | . | .
Cn1c(=O)n(C)c2cc(C=C3SC(=O)N(CC(=O)N4CCOCC4)C3=O)ccc21 | 0.64 | . | . | . | . | . | . | . | . | . | .
O=C(N/N=C/C(Br)=C/c1ccccc1)c1ccncc1 | . | -8 | 4 | 11 | 3 | . | . | . | . | . | .
Cc1ccc(C)c(S(=O)(=O)N2CCN(Cc3ccc(O)c4ncccc34)CC2)c1 | 0.66 | 1 | 17* | 17* | 16* | 13* | 15* | 10 | 8 | 13 | 19
NC(=O)c1ccsc1NC(=O)c1ccc([N+](=O)[O-])o1 | 0.2* | -10 | 21* | 96* | 88* | 100* | 20* | 68* | 13* | 16 | 101*
CO[C@@]1(NC(=O)CSCC#N)C(=O)N2C(C(=O)O)=C(CSc3nnnn3C)CSC21 (some centres not stated) | 0.6 | . | . | . | . | . | . | . | . | . | .
COc1ccc(OC)c(NC(=O)Nc2nnc(N3CCCCC3C)s2)c1 (configuration not stated) | 0.69 | 2 | 13* | 13* | 13* | 2 | 17* | -2 | 10 | 12 | -5
CCC(C)C(NC(=O)OCc1ccccc1)c1nnc(C(NC(=O)OCc2ccccc2)C(C)CC)o1 (configuration not stated) | 0.69 | . | . | . | . | . | . | . | . | . | .
CCCC(=O)NC(c1ccco1)c1cc(Cl)c2cccnc2c1O (configuration not stated) | 0.73 | -2 | 21* | 16* | 14* | 22* | 21* | 17 | 11* | 15 | 24*
Cc1cc(C)c2c(N=NN3CCOCC3)[nH]nc2n1 | 0.67 | -5 | 12* | 77* | 17* | 71* | 4.2* | 33* | 6 | 6 | 32*
CNC(=S)N1CCN(c2c(F)cc3c(=O)c(C(=O)O)cn(C4CC4)c3c2OC)CC1C (configuration not stated) | 0.045* | 73* | 100* | 101* | 99* | 100* | 101* | 99* | 101* | 103* | 103*
CCCC(=O)NC(c1ccc(Cl)cc1)c1ccc2cccnc2c1O (configuration not stated) | . | -10 | 18* | 19* | 28* | 24* | 23* | 24 | 15* | 19 | 27*
Cc1ccc(C)c(NC(=O)NNC(=O)c2cc3ccccc3cc2O)c1 | 0.72 | 0 | 14* | 14* | 9 | 12 | 6.9* | 10 | 3 | 6 | 13
CCCC(=O)NC(c1cccs1)c1cc(Cl)c2cccnc2c1O (configuration not stated) | 0.7 | 2 | 21* | 27* | 29* | 23* | 20* | 20 | 11* | 14 | 19
Cc1ccc2nc(Cl)c(C=NNC(=O)C3CC3c3ccccc3)cc2c1 (configuration not stated) | 0.72 | . | . | . | . | . | . | . | . | . | .
CC1CN(C(C)CO)C(=O)c2cc(NC(=O)CCC(F)(F)F)ccc2OC1CN(C)C(=O)NC1CCCCC1 (configuration not stated) | 0.71 | . | . | . | . | . | . | . | . | . | .
Cc1ccc(C2CC=C(C(=O)O)CN2S(=O)(=O)c2ccccc2C)cc1 (configuration not stated) | 0.68 | . | . | . | . | . | . | . | . | . | .
CC(=O)NC(c1ccco1)c1ccc2cccnc2c1O (configuration not stated) | . | 7 | . | 4 | -1 | . | . | . | . | . | .
O=[N+]([O-])c1ccc(C(O)C(CO)NC(=S)Nc2ccccc2)cc1 (configuration not stated) | 0.69 | 1 | 2 | 1 | 3 | . | . | . | . | . | .
CCCCCCCCCCCCCCCC[n+]1ccc(/C=N/O)cc1 | . | -12 | 3 | 0 | 0 | . | . | . | . | . | .
NC(=S)N/N=C/c1ncc(C(F)(F)F)cc1Cl | . | -4 | . | 23* | 18* | 18* | 18* | 18 | . | . | .
COc1cccc(C2=CC(=O)CC(c3ccc(F)cc3)C2)c1 (configuration not stated) | 0.67 | . | . | . | . | . | . | . | . | . | .
O=C(CCC1CCCC1)NNC(=O)c1cc2ccccc2cc1O | 0.67 | -11 | 16* | 18* | 9 | 14* | 14* | 13 | 8 | 9 | 14
NC(N)=N/N=C/c1ccc(OCc2ccc(Cl)cc2)cc1 | . | 3 | 3 | 2 | 2 | . | . | . | . | . | .
Cc1ccc(/C=C/C(=O)Nc2ccc(S(N)(=O)=O)cc2)o1 | 0.69 | 2 | -1 | 2 | 4 | . | . | . | . | . | .
SMILES | E coli growth-1 | Tat transport | phage Ecoli inh | AddAB inh | E coli growth-2 | AddAB conf | RecBCD counter | Bact viability | RecBCD conf | Ecoli viability | AddAB phage OD
Cc1cc(C)cc(NC(=O)Cn2cc3c(n2)CCCCC3)c1 | 0.77 | . | . | 2 | -1 | . | . | . | . | . | .
O=C(NNC(=O)c1cccc2ccccc12)c1ccc(Cl)cc1Cl | 0.7 | 6 | 2 | . | . | . | . | . | . | . | .
CCn1cc(C(=O)O)c(=O)c2cc(F)c(N3CCN(C(=S)NC(=O)c4c(OC)cccc4OC)CC3)cc21 | 0.07* | 26 | 99* | 99* | 98* | 99* | 99* | 99* | 102* | 102* | 103*
Oc1ccccc1C(Nc1nccs1)c1ccc2cccnc2c1O (configuration not stated) | 0.69 | 6 | 12* | 13* | 17* | 9 | 12* | 10 | 8 | 10 | 9
C#CCOCCOCCOCCNc1nc(N2CCN(C(=O)C(Cc3ccc(O)cc3)n3cc(C(N)CC(C)C)nn3)CC2)nc(N2CCN(C(=O)C(C(C)CC)n3cc(C(N)CO)nn3)CC2)n1 (configuration not stated) | 0.69 | . | . | . | . | . | . | . | . | . | .
CC(=O)Nc1ccc(C2C(C)CCC3C(=O)N4C(CCC(C)C4c4ccc(NC(C)=O)cc4)C(=O)N32)cc1 (configuration not stated) | 0.66 | . | . | . | . | . | . | . | . | . | .
CCn1cc(C(=O)O)c(=O)c2cc(F)c(N3CCN(S(=O)(=O)c4ccc(NC(C)=O)cc4)CC3)cc21 | 0.06* | 8 | 96* | 99* | 100* | 101* | 97* | 101* | 72* | 101* | 104*
CCn1cc(C(=O)N2CCN(c3ccc([N+](=O)[O-])cc3)CC2)c(=O)c2ccc(C)nc21 | 0.72 | -7 | 3 | 1 | 2 | . | . | . | . | . | .
CCCCCC(CC(=O)NO)C(=O)NC(C(=O)N1CCCC1CO)C(C)C (configuration not stated) | 0.47 | 31 | 25* | 22* | 22* | 19* | 24* | 15 | 18* | 19 | 21
O=C(NN=Cc1c(O)ccc2ccccc12)c1ccc2c(c1)OCO2 | 0.59 | -11 | 11* | 18* | 21* | 0 | 10* | -5 | 4 | 8 | 5
